In PubChem BioAssay (NCATS):
Records with an inconclusive call do not appear. Entries that show only a call come without a potency. The source made the active and inactive calls. Calls follow the shape of the dose curve; as a rule, active = well fitted inhibition curve with a large enough effect; inconclusive = small, poorly fitted or top-dose-only effect; inactive = flat fitted curve, though single readings scatter.
Potency is read from the fitted curve at half-maximal effect.

These compounds were tested against Luciferin 4-monooxygenase (Photinus pyralis) (UniProt P08659) (assay: Biochemical firefly luciferase enzyme assay for NPC (AID 624030; also: nearly all actives have a fitted effect of over 70% in size)). Settings: purified P. pyralis luciferase, luminescence, 5 min; series mostly up to 58.6 µM.
Luciferin 4-monooxygenase (Photinus pyralis), sequence (P08659 whole entry, looked up): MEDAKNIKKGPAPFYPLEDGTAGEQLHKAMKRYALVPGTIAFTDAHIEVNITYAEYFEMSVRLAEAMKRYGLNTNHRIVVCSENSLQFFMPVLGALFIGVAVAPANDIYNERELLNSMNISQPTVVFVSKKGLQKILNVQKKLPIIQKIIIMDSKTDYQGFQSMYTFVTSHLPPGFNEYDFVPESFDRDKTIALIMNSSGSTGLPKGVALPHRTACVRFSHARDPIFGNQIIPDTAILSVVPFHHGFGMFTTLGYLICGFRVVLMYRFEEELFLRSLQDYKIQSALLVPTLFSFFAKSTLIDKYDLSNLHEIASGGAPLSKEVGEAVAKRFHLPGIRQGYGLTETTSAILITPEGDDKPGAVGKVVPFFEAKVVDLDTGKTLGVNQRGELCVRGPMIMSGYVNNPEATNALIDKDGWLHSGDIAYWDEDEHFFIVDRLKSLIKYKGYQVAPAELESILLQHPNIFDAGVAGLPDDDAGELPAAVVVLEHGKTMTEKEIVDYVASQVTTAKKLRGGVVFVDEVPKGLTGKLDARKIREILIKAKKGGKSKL
How it was run: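 Direct inhibition of firefly luciferase enzyme (10 nM final, 50 mM Tris Acetate) assessed by luminescence within 5 minutes. Percent activity scaled between DMSO and PTC124 positive control, with concentration-effect curves classified by fit quality and response.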
For `Nc1nc(-c2ccccc2)c(Br)c(=O)[nH]1`, the Potency was “inactive”.
`COc1cc(C(=O)NCc2ccc(OCCN(C)C)cc2)cc(OC)c1OC` was tested, and the Potency was “inactive”.
For `CN1CCC(OC(c2ccccc2)c2ccccc2)CC1`, the Potency was “inactive”.
In the case of `C[C@@H](O)[C@H]1C(=O)N2C(C(=O)O)=C(S[C@@H]3CN[C@H](CNS(N)(=O)=O)C3)[C@H](C)[C@H]12`, the Potency is reported as “inactive”.
For `COc1ccc(C(=O)c2ccccc2O)c(O)c1`, the Potency was “inactive”.
`CCCCN=C(N)N=C(N)N` was tested, and the Potency was “inactive”.
`CCCCc1cc2ccccc2c(OCCN(C)C)n1` was tested, and the Potency was “inactive”.
`NC(=O)C1(N2CCCCC2)CCN(CCCC(=O)c2ccc(F)cc2)CC1` was tested, and the Potency was “inactive”.
For `CCC(CC)(CC(=O)Nc1cccc(/C=C/c2nc(C3CCC3)cs2)c1)C(=O)O`, the Potency was 5.73 µM (active).
For `O=C(O)P(=O)(O)O`, the Potency was “inactive”.
With `CCOc1ccccc1OCCN[C@H](C)Cc1ccc(OC)c(S(N)(=O)=O)c1` the Potency was “inactive”.
For `NS(=O)(=O)Cc1noc2ccccc12`, the Potency was “inactive”.
`C/C=C/C=N/NC(=O)c1ccncc1` was tested, and the Potency was “inactive”.
For `Cc1ccccc1OCC(O)CO` (stereo not given), the Potency was “inactive”.
For `O=C(c1ccc(F)cc1)C1CCN(CCn2c(=S)[nH]c3ccccc3c2=O)CC1`, the Potency was “inactive”.
`CCCCNc1ccc(C(=O)OCCOCCOCCOCCOCCOCCOCCOCCOCCOC)cc1` was tested, and the Potency was “inactive”.
In the case of `NS(=O)(=O)c1cc(C(=O)O)cc(N2CCCC2)c1Oc1ccccc1`, the Potency is reported as “inactive”.
In the case of `C#C[C@]1(O)CC[C@H]2[C@@H]3CCc4cc(OC)ccc4[C@H]3CC[C@@]21C`, the Potency is reported as “inactive”.
In the case of `COc1ccc(/C=N/NC(=O)c2ccncc2)cc1OC`, the Potency is reported as “inactive”.
For `Oc1ccc(Cl)cc1Cc1cc(Cl)ccc1O`, the Potency was “inactive”.
With `COc1cc(N)c(Cl)cc1C(=O)NC1CCN(Cc2ccccc2)CC1` the Potency was “inactive”.
With `CCNC(=O)NCc1cccc(Cl)c1` the Potency was “inactive”.
For `CC(C)Nc1cccnc1N1CCN(C(=O)c2cc3cc(NS(C)(=O)=O)ccc3[nH]2)CC1`, the Potency was “inactive”.
For `COc1ccc(-c2cc(C(F)F)nn2-c2ccc(S(N)(=O)=O)cc2)cc1F`, the Potency was “inactive”.
`CC(=O)Nc1ncc([N+](=O)[O-])s1` was tested, and the Potency was “inactive”.
In the case of `OC(C#CCN1CCCC1)(c1ccccc1)c1ccccc1`, the Potency is reported as “inactive”.
For `C#C[C@]1(O)CC[C@H]2[C@@H]3CCC4=CC(=O)CC[C@@H]4[C@H]3CC[C@@]21CC`, the Potency was “inactive”.
For `O=C1C(CCS(=O)c2ccccc2)C(=O)N(c2ccccc2)N1c1ccccc1` (stereo not given), the Potency was “inactive”.
In the case of `COc1ccc(CCN(C)CCCN2CCc3cc(OC)c(OC)cc3CC2=O)cc1OC`, the Potency is reported as “inactive”.
`CC(=O)OC[C@H]1O[C@@H](n2ncc(=O)[nH]c2=O)[C@H](OC(C)=O)[C@@H]1OC(C)=O` was tested, and the Potency was “inactive”.
In the case of `Nc1nc(N)c(-c2ccccc2)s1`, the Potency is reported as “inactive”.
For `CC(=O)NO`, the Potency was “inactive”.
For `Nc1ccc(S(=O)(=O)Nc2cnc3ccccc3n2)cc1`, the Potency was “inactive”.
With `O=C(O)C(Cc1cc(I)c(O)c(I)c1)c1ccccc1` (stereo not given) the Potency was “inactive”.
For `Nc1ccc(S(=O)(=O)NCc2ccccc2)cc1`, the Potency was “inactive”.
